RORg inh = qHTS for inhibitors of ROR gamma transcriptional activity; Nuclear receptor ROR-gamma (Mus musculus), P51450; Drosophila S2 Gal4-RORgamma UAS-luciferase reporter, 20 h; Potency, µM (series often up to 53.6 µM), for the others: at the top dose activity change, negative = inhibition, hits mostly inhibitors; hit rate 5.4% among 310,000; note: nearly all actives have a fitted effect of over 60% in size
Target sequence (P51450 whole entry, looked up, the tested form may be a part): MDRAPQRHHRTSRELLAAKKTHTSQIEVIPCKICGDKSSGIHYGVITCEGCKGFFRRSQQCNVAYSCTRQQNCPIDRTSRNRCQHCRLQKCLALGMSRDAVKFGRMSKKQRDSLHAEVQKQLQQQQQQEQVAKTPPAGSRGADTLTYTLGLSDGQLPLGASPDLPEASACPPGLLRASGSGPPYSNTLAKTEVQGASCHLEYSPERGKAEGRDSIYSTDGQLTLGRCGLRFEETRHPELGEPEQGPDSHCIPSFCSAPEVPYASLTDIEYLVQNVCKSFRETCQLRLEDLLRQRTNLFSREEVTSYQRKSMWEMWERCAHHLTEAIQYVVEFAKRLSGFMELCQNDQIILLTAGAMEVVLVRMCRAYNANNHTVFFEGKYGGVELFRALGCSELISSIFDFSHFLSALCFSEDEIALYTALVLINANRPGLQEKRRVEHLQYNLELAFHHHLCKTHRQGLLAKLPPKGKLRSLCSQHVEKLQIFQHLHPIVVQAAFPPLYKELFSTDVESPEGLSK
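ROR gamma transcriptional activity was tracked as Gal4-UAS luciferase output in stably transfected Drosophila Schneider cells, with compound added 1 hr before 700 uM copper sulfate induction and a 20 hr ambient-temperature incubation.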
TDP1 cell CPT = qHTS for Inhibitors of human tyrosyl-DNA phosphodiesterase 1 (TDP1): qHTS in cells in presence of CPT; chicken DT40 Tdp1-/-;hTDP1 cells + 20 nM CPT, ATP luminescence, 48 h; hit rate 12% among 420,000; AID 686979, 2013; Potency, µM (top dose mostly 46.2 µM), inactives show at the highest dose activity change, negative = growth inhibition, usual class: inhibitors; note: nearly all actives have a fitted effect of over 55% in size
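Chicken DT40 Tdp1-/- cells stably complemented with human TDP1 were seeded at 400 cells/well in medium containing 20 nM camptothecin, exposed to pin-transferred compounds, and grown at 37 °C for at least 48 hr. Viability was read as ATP luminescence.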
TDP1 inh = qHTS Assay for Inhibitors of Tyrosyl-DNA Phosphodiesterase (TDP1); Tyrosyl-DNA phosphodiesterase 1 (Homo sapiens), Q9NUW8; hit rate 0.28% among 350,000; AID 485290, 2010; recombinant TDP1, AlphaScreen DNA substrate cleavage; Potency, µM (series often up to 130 µM), for the others: at the top dose activity change, negative = inhibition, most hits filed as inhibitors; note: nearly all actives have a fitted effect of over 40% in size
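Here, a 5' biotin and 3' phosphotyrosine-FITC DNA oligonucleotide reports Tdp1 activity: intact substrate bridges AlphaScreen beads, while cleavage leaves a 3' phosphate and drops signal. All incubations at room temperature.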
VP16 counter = VP16 counterscreen qHTS for inhibitors of ROR gamma transcriptional activity; hit rate 3.5% among 310,000; Potency, µM (top dose mostly 53.6 µM), without a hit: at the highest dose activity, negative = inhibition, usual class: inhibitors; Drosophila S2 Gal4-VP16 UAS-luciferase, luminescence, 20 h; AID 2546, 2010;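 note: Gal4-VP16 expression switched on by copper sulfate through the metallothionein promoter; nearly all actives have a fitted effect of over 50% in size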
TDP1 cell noCPT = qHTS for Inhibitors of human tyrosyl-DNA phosphodiesterase 1 (TDP1): qHTS in cells in absence of CPT; Potency, µM (highest dose often 46.2 µM), inactives show at the top dose activity change, negative = growth inhibition, hits mostly inhibitors; AID 686978, 2013; DT40 Tdp1-/- hTDP1 cells, no CPT, ATP luminescence, 48 h; hit rate 15% among 420,000; note: nearly all actives have a fitted effect of over 55% in size
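Chicken DT40 Tdp1-/- cells complemented with human TDP1, screened without camptothecin (DMSO vehicle only), 400 cells/well. Compounds pin-transferred, cells incubated at 37 °C for at least 48 hr. Growth read as ATP-dependent luminescence (CellTiter-Glo, 30 min at RT).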
Active calls of the source: *; ? = inconclusive; · = not tested or not shown; [ ] = another dose, or the depositor's remark. In the library only some 19% were active in any assay of this set; here they are far more common. Calls come from the whole dose curve; as a rule, active = well fitted curve in the direction sought with a large enough effect; inconclusive = small, poorly fitted or top-dose-only effect, or another doubt; inactive = no such curve, though single readings can be large; an effect the other way counts as inactive or inconclusive. % is set by controls: 0 for no effect and ±100 for the full control effect; potency is the fitted concentration of half-maximal effect.

SMILES | RORg inh | TDP1 cell CPT | TDP1 inh | VP16 counter | TDP1 cell noCPT
COc1ccc(C)cc1NC(=O)CN1CCCN(S(=O)(=O)c2ccc(Br)cc2)CC1 | 10.8% | ? | 0.9% | -0.8% | 9.2µM*
CC1CN(C(=S)Nc2ccc(Cl)cc2)CC(C)O1 (configuration not stated) | -43.4% | -4.7% | 2.7% | -25.1% | 13.4%
Cc1occc1C(=O)N/N=C/c1cccc2ccccc12 | -31.1% | ? | -3.5%[0.0935 µM] | -0.5% | ?
O=c1c2c(n3nnnc3n1-c1ccccc1)-c1ccccc1CC21CCCC1 | ? | 2.31µM* | 0.0% | 2.1% | ?
CC(/C=N/NC(=O)c1cccs1)=C\c1ccccc1 | ? | -5.8% | 4.9% | -21.3% | 8.2µM*
COc1ccc(S(=O)(=O)Nc2ccc3ccccc3c2)cc1C | -44.1% | 9.2µM* | 0.7% | ? | ?
CCOc1ccc(CCNC(=O)Cn2c(=O)c3cccn3c3ccc(F)cc32)cc1OCC | · | ? | 1.3% | · | ?
COC(=O)CN1C(=O)COc2ccc(S(=O)(=O)N3CCCC3)cc21 | -19.2% | -6.7% | -0.8% | -14.7% | 22.6%
O=C(CCCC(=O)N(CC(=O)NC1CCCCC1)c1ccc(F)cc1)Nc1ccccn1 | -5.6% | -6.5% | -1.6% | 3.8% | -8.2%
CCn1c(SCC(=O)Nc2ccccc2)nnc1-c1cccs1 | 0.0% | 12.0% | · | 5.8% | -1.1%
Cc1cc(C)c2oc(C(=O)Nc3c(C(=O)c4ccc(F)cc4)oc4ccccc34)cc(=O)c2c1 | · | -8.5% | 6.1% | · | ?
O=S(=O)(NC1CCSc2ccccc21)c1ccccc1 (configuration not stated) | 0.1% | -22.7% | -9.5% | 3.4% | ?
Cc1ccc(CNC(=O)[C@H](C)[C@@H]2C[C@@]2(C)[C@@H](NC(=O)OCc2ccccc2)c2ccccc2)o1 | ? | · | 14.1% | 9.9% | ·
COc1ccccc1NS(=O)(=O)c1cccc(C(=O)NCc2ccncc2)c1 | · | -5.2% | 0.5% | · | -8.8%
Nc1nc(NCc2ccccc2Cl)c2[nH]cnc2n1 | · | 8.0% | 2.4% | · | ?
Cc1cc(C)c(C(=O)CN2C(=O)C(=O)N(C3CCCC3)C2=O)cc1C | · | 0.9% | -1.5% | · | 4.6%
CC(c1ccco1)N(C(=O)COc1ccc(Cl)cc1Cl)c1ccccn1 (configuration not stated) | ? | ? | 4.5% | 11.2µM* | 20.6µM*
COc1ccc(C2(C(=O)Nc3ccc(OC)cc3OC)CCCC2)cc1 | 15.0% | 13µM* | 1.2% | 4.5% | 23.1µM*
O=C(CSc1ccc(-c2cccc([N+](=O)[O-])c2)nn1)NC1CCCC1 | 1.78µM* | 6.0% | 4.8% | -2.4% | -26.9%
O=C(C=Cc1cccc(Cl)c1)c1ccccc1 | · | 14.6µM* | · | · | 23.1µM*
COc1ccc(OC)c(CNC(=O)c2ccc(NC(=O)c3nsc4ccccc34)cc2)c1 | · | ? | -2.7% | · | 18.4µM*
COc1ccc(N(CC(=O)NCc2ccc(Cl)cc2)S(=O)(=O)c2c(C)nn(C)c2C)cc1 | 14.5% | ? | 1.7% | 1.8% | -27.1%
Oc1c(CN2CCN(c3ccccc3)CC2)cc(Br)c2cccnc12 | 0.562µM* | 5.17µM* | · | 0.891µM* | 3.26µM*
CCCCN=C1NN=C(c2cccc([N+](=O)[O-])c2)CS1 | ? | ? | 4.8% | 6.5% | ?
CS(=O)(=O)c1ccccc1-c1nc(-c2ccc(C(F)(F)F)cc2)no1 | ? | ? | 1.1% | ? | 16.4µM*
CCOC(=O)c1c(NC(=O)CN2CCOCC2)sc2c1CCCC2 | -10.6% | ? | 2.0% | 1.8% | 20.6µM*
CC(=O)c1c(C)oc2ccc(N(C(=O)c3ccncc3)S(=O)(=O)c3ccccc3)cc12 | ? | -26.2% | 0.0% | 4.5% | ?
CC(=O)c1cccc(NC(=O)N2CCCCCC2)c1 | 23.1% | 5.9% | 1.9%[56.1 µM] | -4.0% | -0.8%
COC1CC(O[C@H]2/C(C)=C/CC3CC(C[C@]4(CCC(C)C(C5CCCCC5)O4)O3)OC(=O)[C@H]3C=C(C)/C(=N/O)C4OC/C(=C\C=C\[C@@H]2C)[C@@]43O)OC(C)C1O (some centres not stated) | 16.4% | · | 13.0%[56.1 µM] | -2.1% | ·
